Experimental data published in PubChem BioAssay AID1851 (National Center for Advancing Translational Sciences (NCATS), 2009).
Values joined by “and” are separate entries in the source; they are usually repeats but may differ in a detail not shown here. Equal entries are not always repeated. Hit rate of the full screen: of about 16,000 compounds, about 5,100 (32%) were called active. Roughly 25% stayed inconclusive and do not appear here. The call rests on the fitted dose curve; in most records, active means well fitted curve in the direction sought with a large enough effect; inconclusive means small, poorly fitted or top-dose-only effect, or effect the other way; inactive means no such curve, though single readings can be large or run the other way. This is one part of the list.

The compounds below were run against Cytochrome P450 3A4 (Homo sapiens) (UniProt P08684) (assay: Cytochrome panel assay with activity outcomes). Settings: recombinant CYP, pro-luciferin dealkylation, luminescence, p450-cyp3a4; series mostly up to 57.1 µM; activity, negative = inhibition: at the top concentration.
On the % scale 0 is the no-effect control and ±100 the full control effect.

Chain of Cytochrome P450 3A4 (Homo sapiens) (P08684 whole entry, looked up): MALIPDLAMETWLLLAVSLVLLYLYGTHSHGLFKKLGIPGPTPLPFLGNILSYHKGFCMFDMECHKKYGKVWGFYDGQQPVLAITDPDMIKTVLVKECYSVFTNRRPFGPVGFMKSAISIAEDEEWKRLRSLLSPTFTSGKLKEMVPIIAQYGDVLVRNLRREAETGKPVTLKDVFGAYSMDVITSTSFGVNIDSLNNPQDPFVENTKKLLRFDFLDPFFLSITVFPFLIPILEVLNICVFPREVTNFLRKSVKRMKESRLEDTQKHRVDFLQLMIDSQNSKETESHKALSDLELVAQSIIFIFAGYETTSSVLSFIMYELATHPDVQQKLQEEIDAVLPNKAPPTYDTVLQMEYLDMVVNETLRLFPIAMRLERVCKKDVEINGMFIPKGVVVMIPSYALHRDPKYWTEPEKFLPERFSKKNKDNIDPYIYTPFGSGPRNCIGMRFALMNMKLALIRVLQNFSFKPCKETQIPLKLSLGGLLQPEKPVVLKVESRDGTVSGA

AC50, active:
CCOc1cc(/C=C2/C(=N)N3C=CSC3=NC2=O)ccc1OCCCOc1ccccc1C 15.8 µM, O=C(Cn1nc(C(F)F)cc1C(F)F)N/N=C/c1ccc2c(c1)OCO2 5.01 µM, O=C(Nc1ccc(-n2nncc2-c2ccco2)cc1)c1cc2ccccc2oc1=O 4.47 µM, COc1ccc(CCN2C(=O)C(Oc3ccccc3C)C2c2ccc3c(c2)OCO3)cc1OC (configuration not stated) 0.501 µM, Cc1c(C#N)c(=O)oc2ccc3ccccc3c12 3.55 µM, CCOc1ccc(CN(C(=O)c2oc3ccccc3c2C)C2CCS(=O)(=O)C2)cc1 (configuration not stated) 12.6 µM, COCCNc1nc(-c2cccc(NS(C)(=O)=O)c2)nc2ccccc12 12.6 µM, Cc1cnc(CNc2ncncc2-c2ccoc2)cn1 2 µM, COC(=O)C/C=C\[C@@H](C)[C@@H](/C=N\O[C@@H](C)c1cn([C@H](CO)Cc2ccccc2)nn1)NS(=O)(=O)c1ccc(C)cc1 3.98 µM and 2 µM, COCCNC(=O)CSc1nc2ccc(N3CCOCC3)cc2c(=O)n1Cc1ccc(OC)cc1 5.01 µM, CCOc1ccc(NC(=O)CSc2nc(C)c3c(c2C#N)CCCC3)cc1 12.6 µM, Cc1ccc(C(=N)c2ccccc2Cc2cccc3ccccc23)c2ccccc12 3.98 µM, Nc1nc(=S)[nH]c2c1C1(CCCC1)Cc1ccccc1-2 20 µM, CCC/C=C(\CCC)C(NS(=O)(=O)CC12CCC(CC1=O)C2(C)C)c1ccc(C(=O)OC)cc1 (configuration not stated) 3.98 µM, COc1ccc(-n2c(N)c(C(=O)NCc3ccco3)sc2=S)cc1 25.1 µM, COc1ccccc1-c1nc(NCc2cccnc2)c2ccccc2n1 10 µM, COc1ccc(CCN(C(=O)C(F)(F)F)C(C(=O)NC2CCCC2)c2cccs2)cc1 (configuration not stated) 3.55 µM, COc1ccc(CNc2nc(-c3c(C)noc3C)nc3ccccc23)c(OC)c1 2.51 µM, CCn1c(SCc2ccc(Cl)cc2Cl)nc2nc3c(cc2c1=O)CCCC3 8.91 µM, Cc1ccc(Cn2nnc3c(=O)[nH]c(C4CCCN(C(=O)Nc5ccc(F)cc5F)C4)nc32)cc1 (configuration not stated) 7.08 µM, O=C(N/C(=C\c1cccs1)C(=O)N1CCCCCC1)c1ccccc1 7.94 µM, COc1cccc(Nc2nc(-c3ccc(O)cc3)cs2)c1 7.08 µM

activity, negative = inhibition, inactive:
CN(C(=O)c1cnc(N2CCN(c3ncccn3)CC2)c2ccccc12)c1ccc(Cl)cc1 28.1% [at 11.4 µM], CN(C)Cc1cc(Cl)c(O)c(CN(C)C)c1 -5.94% [at 11.4 µM], COCC(=O)N1CCC2(CCN(Cc3ccccc3OC)CC2)CC1 -3.57%, COc1cc2ccccc2cc1C(=O)Nc1ccc(S(=O)(=O)Nc2cc(C)on2)cc1 6.01% [at 11.4 µM], COc1ccc2nccc(SCC(=O)O)c2c1 -8.31% [at 11.4 µM], O=C(/C=C\c1ccccc1)c1ccccc1O -15.8% [at 11.4 µM], O=C(O)CSc1nc2ccccc2[nH]1 2.87% [at 11.4 µM], O=C(CP(=O)(c1ccccc1)c1ccccc1)Nn1cnnc1 -24.8%, O=C(c1csnn1)N1CCC2(CC1)CN(c1ccccc1)C2 -13.5%, O=C(c1csnn1)N1CCC2(CC1)CCN(c1ccccn1)CC2 -21.6%, O=C(c1csnn1)N1CCC2(CC1)CCN(c1ccccc1)CC2 -4.52%, CN(C)S(=O)(=O)Oc1cccc(C(=O)Nc2ccccc2Cl)c1 -12.3% [at 11.4 µM], CCNc1ncc2nc(-c3ccc(Cl)cc3)c(=O)n(C3CC3)c2n1 -12.6%, CCOC(=O)c1c(C(C)(C)C)oc2ccc(O)cc12 24.5%, CCOC(=O)c1c(C)oc2c1c(C=NC1CCS(=O)(=O)C1)c(O)c1ccccc12 (configuration not stated) -20.9%, O=C(O)[C@H]1CCCC[C@@H]1c1c2ccc(=O)c(O)c-2oc2c(O)c(O)ccc12 -5.27% [at 11.4 µM], COc1cc(CC(=O)O)ccc1O 5.61%, COc1cc([C@H](O)C(=O)O)ccc1O 5.48%, CCOC(=O)c1c(NC(=S)NC(=O)c2cnn(CC)c2)sc2c1CCC(C)C2 (configuration not stated) 22.2%, CCn1c(SCC(=O)Nc2sc3c(c2C#N)CCC(C(C)(C)C)C3)nnc1-c1ccco1 (configuration not stated) 7.56%, CC(=O)C[C@H](c1ccc([N+](=O)[O-])cc1)c1c(O)c2ccccc2oc1=O -21.3% [at 25.6 µM], COc1cc(CN2CCCCC2)cc2cc(C(=O)O)c(=O)oc12 -36.8% [at 11.4 µM], Cc1ccc(-n2ccnc2SCC(=O)N(CC(C)C)C2CCS(=O)(=O)C2)c(C)c1 (configuration not stated) -16.9% [at 2.29 µM], O=C(O)CC/C=C\CC[C@H]1[C@@H](N2CCCCC2)[C@@H](O)C[C@@H]1OCc1ccc(-c2ccccc2)cc1 -4.43%, NC(=O)c1ccc(NC(=O)C2CCCO2)cc1 (configuration not stated) -11.3%, O=C(Nc1ncc(Cc2ccccc2)s1)C1COc2ccccc2O1 (configuration not stated) -25.2%, CCCCCCCCCCCCCCCC[N+](C)(C)CCN(Cc1ccc(OC)cc1)c1ncccn1 -6.72% [at 25.6 µM], CN(C)CCn1c(CO)nc2c1c(=O)n(C)c(=O)n2C -3.94% [at 11.4 µM], CCCC(=O)NNC(=O)Nc1ccccc1 -11.8% [at 2.29 µM], COC(=O)C(C(=O)OC)C(C[N+](=O)[O-])c1ccc(OC)c(OC)c1 (configuration not stated) -7.76% [at 2.29 µM], C[n+]1ccccc1/C=N\O -5.16% [at 25.6 µM], CCn1cc(C(=O)O)c(=O)c2cnc(N3CCCC3)nc21 -9.08% [at 25.6 µM], N/C(CC/C(N)=N/O)=N\O -5.56% [at 11.4 µM], O=C(O)[C@H]1CCCC[C@@H]1C(=O)Nc1nc2ccccc2[nH]1 -6.18% [at 11.4 µM], NS(=O)(=O)c1cc2c(cc1Cl)N[C@H](Cc1ccccc1)NS2(=O)=O -18.4% [at 11.4 µM]
